Inconclusive results are not listed. A call without a number means that no potency is given here. Activity calls are given as the source filed them. Calls come from the whole dose curve; as a rule, active = well fitted curve in the direction sought with a large enough effect; inconclusive = small, poorly fitted or top-dose-only effect, or another doubt; inactive = no such curve, though single readings can be large; an effect the other way counts as inactive or inconclusive.
Legend:
[1] = tested on: Zika virus NS2B-NS3 protease; assay: Primary screen GU AMC qHTS for Zika virus inhibitors (AID 1347154); note: nearly all actives have a fitted effect of over 70% in size
In short: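 Fluorogenic AMC-substrate cleavage by noncovalent NS2B-NS3 protease complex (25 nM, pH 8.0 Tris buffer with Tween 20) followed for 15 minutes at room temperature (~20% conversion). Percent inhibition from ex340/em450 signal change, fitted by 4-parameter Hill equation.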

[2] = target: Lysine-specific demethylase 5B (Homo sapiens) (UniProt Q9UGL1); assay: Optimization screen for KDM5B Histone Demethylases FDH coupled qHTS against the LOPAC library (AID 1347166)
In short: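 KDM5BDeltaAP (200nM final) preincubated 10 min with compound, then 12.5uM H3K4Me3, 25uM a-ketoglutarate, ascorbate, Fe(II), NAD+ and FDH added; 50mM HEPES pH 7.5, 0.01% Tween-20. NADH fluorescence (340/450 nm) change over 30 min, room temperature.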

[3] = tested on: Zika virus NS2B-NS3 protease (unlinked complex); assay: Primary screen GU Rhodamine qHTS for Zika virus inhibitors: Unlinked NS2B-NS3 protease assay (AID 1347159); note: nearly all actives have a fitted effect of over 60% in size
In short: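 Noncovalent NS2B hydrophilic domain/NS3 protease complex (25 nM final) in 10 mM Tris-HCl pH 8.0, 0.01% Tween 20, preincubated 15 min with compounds (up to 114 microM), then 1.5 microM Rhodamine110 substrate. Fluorescence change over 15 min fitted to 4-parameter Hill.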

[4] = tested on: Zika virus NS2B-NS3 protease (linked construct); assay: Primary screen NINDS Rhodamine qHTS for Zika virus inhibitors (AID 1347160); note: nearly all actives have a fitted effect of over 55% in size
In short: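 Purified NS2B-NS3 protease with the NS2B hydrophilic domain joined by a flexible linker (25 nM) in 10 mM Tris-HCl pH 8.0, 0.01% Tween 20, preincubated 15 min at RT with compound; Rhodamine110 peptide substrate 1.5 µM; fluorescence change over 15 min; 4-parameter Hill fit.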

Sequence of Lysine-specific demethylase 5B (Homo sapiens) (Q9UGL1 whole entry, looked up): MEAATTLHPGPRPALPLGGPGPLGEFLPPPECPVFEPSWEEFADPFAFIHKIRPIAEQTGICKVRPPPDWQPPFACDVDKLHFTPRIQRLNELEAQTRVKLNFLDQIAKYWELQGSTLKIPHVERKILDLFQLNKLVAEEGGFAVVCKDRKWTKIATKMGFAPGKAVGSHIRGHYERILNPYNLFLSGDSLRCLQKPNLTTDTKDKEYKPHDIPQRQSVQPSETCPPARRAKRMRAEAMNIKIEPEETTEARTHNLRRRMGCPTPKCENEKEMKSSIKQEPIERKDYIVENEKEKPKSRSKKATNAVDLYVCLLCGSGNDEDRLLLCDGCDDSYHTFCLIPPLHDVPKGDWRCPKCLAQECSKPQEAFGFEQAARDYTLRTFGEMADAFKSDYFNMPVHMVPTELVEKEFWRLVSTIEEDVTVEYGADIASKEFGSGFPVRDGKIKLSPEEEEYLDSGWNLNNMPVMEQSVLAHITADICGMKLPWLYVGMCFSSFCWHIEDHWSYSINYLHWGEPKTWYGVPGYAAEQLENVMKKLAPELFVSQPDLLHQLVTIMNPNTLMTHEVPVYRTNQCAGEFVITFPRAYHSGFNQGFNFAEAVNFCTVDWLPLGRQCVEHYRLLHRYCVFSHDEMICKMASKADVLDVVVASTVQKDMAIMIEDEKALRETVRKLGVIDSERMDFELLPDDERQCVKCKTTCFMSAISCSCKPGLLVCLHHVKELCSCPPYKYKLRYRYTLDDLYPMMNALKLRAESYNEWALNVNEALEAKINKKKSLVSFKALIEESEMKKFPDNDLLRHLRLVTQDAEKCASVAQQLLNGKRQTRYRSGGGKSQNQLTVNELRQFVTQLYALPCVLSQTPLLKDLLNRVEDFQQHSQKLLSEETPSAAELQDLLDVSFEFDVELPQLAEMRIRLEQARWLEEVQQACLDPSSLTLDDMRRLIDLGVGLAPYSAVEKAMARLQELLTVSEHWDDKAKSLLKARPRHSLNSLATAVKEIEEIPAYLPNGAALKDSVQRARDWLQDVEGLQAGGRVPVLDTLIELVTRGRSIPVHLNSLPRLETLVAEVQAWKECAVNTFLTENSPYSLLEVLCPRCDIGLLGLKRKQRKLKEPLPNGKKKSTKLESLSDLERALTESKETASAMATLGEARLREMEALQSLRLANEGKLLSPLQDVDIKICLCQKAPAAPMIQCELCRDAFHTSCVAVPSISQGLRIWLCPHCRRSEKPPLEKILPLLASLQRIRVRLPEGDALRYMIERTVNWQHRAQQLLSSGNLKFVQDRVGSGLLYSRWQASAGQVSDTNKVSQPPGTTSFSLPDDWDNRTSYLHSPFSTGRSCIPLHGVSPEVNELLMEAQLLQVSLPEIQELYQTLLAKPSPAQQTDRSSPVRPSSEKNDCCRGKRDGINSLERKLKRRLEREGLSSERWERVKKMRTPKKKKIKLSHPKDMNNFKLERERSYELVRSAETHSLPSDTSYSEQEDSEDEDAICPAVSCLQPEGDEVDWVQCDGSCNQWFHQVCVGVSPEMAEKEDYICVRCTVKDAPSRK

Row | Structure (SMILES) | Potency [1] | outcome [2] | Potency [3] | Potency [4]
1 | Clc1cnc(Oc2ccc(Oc3ncc(Cl)cc3Cl)cc2)c(Cl)c1 | inactive | inactive |  | 
2 | CC(=O)NCCc1c[nH]c2ccccc12 | inactive | inactive | inactive | inactive
3 | O=C1CCCN1CC#CCN1CCCC1 | inactive | inactive |  | 
4 | O=C(NCC1CCOCC1)c1cnc(Nc2ccc(Cl)cc2Cl)nc1C(F)(F)F | inactive |  |  | inactive
5 | NC(=NCCC[C@H](N)C(=O)O)N[N+](=O)[O-] | inactive | inactive |  | 
6 | C/C=C(/C)C(=O)O[C@H]1C(C)=C2[C@H]([C@@H]1OC(=O)CCCCCCC)[C@@](C)(OC(C)=O)C[C@H](OC(=O)CCC)[C@@]1(O)[C@H]2OC(=O)[C@@]1(C)O | inactive | inactive |  | 
7 | NC(CP(=O)(O)O)C(=O)O (configuration not stated) | inactive | inactive |  | 
8 | CC(C)N(CCNC(=O)CN1CCCC1=O)C(C)C | inactive |  | inactive | inactive
9 | NCCc1c[nH]c2ccccc12 | inactive | inactive |  | inactive
10 | CC(Cc1ccc(O)cc1)NCC(O)c1cc(O)cc(O)c1 (configuration not stated) | inactive | inactive |  | 
11 | Cc1c(C(=O)Nc2cccc(C(F)(F)F)c2)cc(-c2ccccc2)n1CCCN1CCOCC1 | inactive |  | inactive | inactive
12 | CCN(CC)C(=O)c1ccc(C2=CC3(CCNCC3)Oc3cccc(O)c32)cc1 | inactive |  | inactive | inactive
13 | CCOC(=O)Nc1ccc(NCc2ccc(F)cc2)cc1N | inactive |  | inactive | inactive
14 | O=C(Oc1ccc([N+](=O)[O-])cc1)N1CCC(C(O)(c2ccc3c(c2)OCO3)c2ccc3c(c2)OCO3)CC1 | inactive |  |  | inactive
15 | CC(C)[C@]12O[C@H]1[C@@H]1O[C@]13[C@]1(O[C@H]1C[C@H]1C4=C(CC[C@@]13C)C(=O)OC4)[C@@H]2O | inactive |  |  | inactive

— PubChem BioAssay (NCATS)
